In PubChem BioAssay (NCI) one finds growth data, which are given here for eight molecules.

About 83,000 compounds went through this panel and 20% of them were active in at least one assay; those are over-represented in the sample as a whole.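 Activity criterion: percent growth below 10, measured after cells in 96-well plates were exposed to a single compound concentration for 48 hours.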 A number with no mark means an inactive call. Calls of active or inactive are those of the source.

Among the test systems are NCI-H23 lung; NCI-H226 lung; NCI-H322M lung; HOP-62 NSCLC; NCI-H460 lung; HOP-92 NSCLC; NCI-H522 lung; A549/ATCC NSCLC; 786-0 renal; COLO 205 colon; DU-145 prostate; K-562 leukemia; MALME-3M melanoma; RXF 393 renal; SF-268 CNS; SF-295 CNS; SF-539 CNS; UACC-257 melanoma; M14 melanoma; MDA-MB-231 breast.
Holding throughout (experiment): NCI-60 one-dose screen, 48 h (100 = growth as untreated, 0 = no growth, -100 = all killed)
Common to all, as to details: 10 µM unless noted

With `O=C(N/N=C/c1ccc(-c2ccc(O)cc2)o1)c1[nH]c2ccc(Br)cc2c1-c1ccccc1`, the growth was 5.82% (active) in the assay on NCI-H23 lung; 10.6% in the assay with NCI-H226 lung; 17.4% in the assay on NCI-H322M lung; -11.3% (active) in the assay with HOP-62 NSCLC; -11.3% (active) in the assay on NCI-H460 lung; -40.7% (active) in the assay on HOP-92 NSCLC. In addition, the growth with NCI-H522 lung is -45.9% (active); with A549/ATCC NSCLC it was 11.2%; with 786-0 renal, -16.7% (active); in the assay on COLO 205 colon, -54.5% (active); in the assay on DU-145 prostate it was 0.567% (active); in the assay with K-562 leukemia it was 1.64% (active). Further, the growth was -26.8% (active) in the assay with MALME-3M melanoma; -10% (active) in the assay on RXF 393 renal; 12.7% in the assay with SF-268 CNS; -68.7% (active) in the assay on SF-295 CNS; -59.2% (active) in the assay with SF-539 CNS; 27.4% in the assay with UACC-257 melanoma. Besides, the growth with M14 melanoma is 18.1%.
As for `COc1ccc([C@H](C)Nc2nc(Cl)nc3ccccc23)cc1`, the growth in the assay with NCI-H23 lung was 23.2%; with NCI-H226 lung, 58.9%; with NCI-H322M lung, 86%; in the assay on HOP-62 NSCLC it was 43.6%; with NCI-H460 lung, 60.8%; in the assay with HOP-92 NSCLC, 46.1%. Moreover, the growth with NCI-H522 lung is -0.556% (active); with A549/ATCC NSCLC, 70.2%; in the assay with 786-0 renal, 84.8%; in the assay on COLO 205 colon, 90.3%; in the assay with DU-145 prostate it was 74.2%; in the assay on K-562 leukemia, 9.94% (active). In addition, the growth in the assay on MALME-3M melanoma was 66.5%; with RXF 393 renal, 78.3%; in the assay on SF-268 CNS, 76.6%; with SF-295 CNS it was 20.2%; with SF-539 CNS, 68.3%; in the assay on UACC-257 melanoma, 48.2%. Further, in the assay with M14 melanoma, the growth was 78.8%.
As to `Cc1cc(C)cc(C(=O)Nc2cccc(-c3cn(-c4ccc(S(N)(=O)=O)cc4)nn3)c2)c1`, the growth in the assay on NCI-H23 lung is 0.645% (active); in the assay with NCI-H226 lung it was 15.9%; in the assay with NCI-H322M lung it was 68.5%; in the assay with HOP-62 NSCLC, -18.3% (active); in the assay on NCI-H460 lung, 41.4%; in the assay on HOP-92 NSCLC it was -56.2% (active). Moreover, the growth in the assay on NCI-H522 lung was 61.7%; with A549/ATCC NSCLC it was 62.2%; in the assay on 786-0 renal it was -66.3% (active); in the assay with COLO 205 colon, 141%; with DU-145 prostate, 72.1%; in the assay with K-562 leukemia, 19.1%. For the same molecule, the growth in the assay with MALME-3M melanoma was 20.4%; with RXF 393 renal it was -26.1% (active); in the assay with SF-268 CNS it was 16.6%; in the assay on SF-295 CNS it was -36.6% (active); with SF-539 CNS, -84.3% (active); with UACC-257 melanoma, 76.2%. Further, in the assay with M14 melanoma, the growth is 73.4%.
As for `COc1cc(-c2ccc(/C=N/NC(=O)c3[nH]c4ccc(Br)cc4c3-c3ccccc3)s2)cc(OC)c1OC`, the growth in the assay with NCI-H23 lung was 68.2%; with NCI-H226 lung, 54.4%; with NCI-H322M lung it was 90.2%; with HOP-62 NSCLC it was 74.2%; with NCI-H460 lung, 75.7%; with HOP-92 NSCLC it was 69.7%. In addition, the growth in the assay on NCI-H522 lung was 83.2%; in the assay on A549/ATCC NSCLC, 77.1%; in the assay on 786-0 renal it was 58.3%; in the assay on COLO 205 colon, 108%; in the assay with DU-145 prostate it was 86.4%; in the assay with K-562 leukemia, 89.6%. In addition, the growth was 86.7% with MALME-3M melanoma; 82.4% with RXF 393 renal; 67.8% in the assay on SF-268 CNS; 49.6% in the assay on SF-295 CNS; 6.55% (active) in the assay on SF-539 CNS; 100% with UACC-257 melanoma. Also, in the assay on M14 melanoma, the growth is 82.5%.
With `O=C(/C=C/c1cccc(OCc2ccc(F)cc2)c1)c1nc2ccccc2[nH]1`, the growth was 73% in the assay on NCI-H23 lung; 42.2% in the assay with NCI-H226 lung; 114% in the assay with NCI-H322M lung; 71.1% with HOP-62 NSCLC; 76.8% in the assay on NCI-H460 lung; 27.5% in the assay with HOP-92 NSCLC. Further, the growth was 63.5% with NCI-H522 lung; 49.5% in the assay with A549/ATCC NSCLC; -46.1% (active) with 786-0 renal; 13.8% in the assay with COLO 205 colon; 70.3% in the assay on DU-145 prostate; -14.6% (active) in the assay on K-562 leukemia. In addition, the growth is 95.8% with MALME-3M melanoma; 57.7% in the assay on RXF 393 renal; 95.1% with SF-268 CNS; 74.2% in the assay with SF-295 CNS; 44.7% in the assay with SF-539 CNS; 76.1% with UACC-257 melanoma. Further, the growth in the assay on M14 melanoma was 13.8%.
Consider `O=C(NNc1nc2cc(F)ccc2n2c(C(=O)N3CCN(C4CC4)CC3)ccc12)c1ncccn1`, for which the growth in the assay with NCI-H23 lung was 38.4%; in the assay on NCI-H226 lung, 11.4%; in the assay with NCI-H322M lung, 29.9%; in the assay with HOP-62 NSCLC, 20%; in the assay with NCI-H460 lung it was 8.44% (active); in the assay on HOP-92 NSCLC it was 69.2%. Also, the growth in the assay on NCI-H522 lung is 67.1%; in the assay on A549/ATCC NSCLC, 24.5%; in the assay with 786-0 renal, -9.79% (active); in the assay with COLO 205 colon, 7.77% (active); in the assay with DU-145 prostate, 47.8%; with MALME-3M melanoma, 33.2%. Besides, the growth is 43.6% in the assay on MDA-MB-231 breast; 64.8% in the assay on RXF 393 renal; 29.9% in the assay with SF-268 CNS; -33.9% (active) in the assay with SF-295 CNS; 12.9% in the assay with SF-539 CNS; 19.7% with UACC-257 melanoma. Besides, the growth with M14 melanoma is -33% (active).
As to `N#Cc1c(-c2ccc(Cl)cc2)nc2n[nH]c(-c3ccc(Cl)cc3)c2c1-c1cccs1`, the growth with NCI-H23 lung was 62.7%; with NCI-H226 lung it was 54.1%; in the assay on NCI-H322M lung it was 76.8%; with HOP-62 NSCLC, 62.8%; in the assay on NCI-H460 lung, 51.1%; with HOP-92 NSCLC, 15.7%. For the same molecule, the growth in the assay with NCI-H522 lung was 54.4%; with A549/ATCC NSCLC, 54.9%; with 786-0 renal, 67.5%; with COLO 205 colon it was 53.2%; in the assay with DU-145 prostate, 65.1%; in the assay on K-562 leukemia, 16.9%. For the same molecule, the growth is 55.6% in the assay on MALME-3M melanoma; 58.2% with RXF 393 renal; 72.9% in the assay on SF-268 CNS; 63.6% in the assay on SF-295 CNS; 64.1% in the assay with SF-539 CNS; 58.1% in the assay with UACC-257 melanoma. For the same molecule, the growth with M14 melanoma is 64.6%.
For `C=C1CC[C@@H]2[C@]3(C)COC(c4cn[nH]c4-c4ccc(C)cc4)O[C@@H]3CC[C@@]2(C)[C@@H]1C/C=C1/C(=O)OCC1O` (some centres not stated), the growth with NCI-H23 lung is -8.25% (active); in the assay with NCI-H226 lung, -65.3% (active); in the assay on NCI-H322M lung it was 79.9%; in the assay with HOP-62 NSCLC, 27.4%; in the assay with NCI-H460 lung, 67%; in the assay with HOP-92 NSCLC, -9.12% (active). Moreover, the growth with NCI-H522 lung is -58.4% (active); in the assay on A549/ATCC NSCLC it was 41.5%; in the assay on 786-0 renal, -64% (active); in the assay with COLO 205 colon, 12.8%; in the assay with DU-145 prostate, 37.2%; with K-562 leukemia, 2.59% (active). The growth is -52.6% (active) with MALME-3M melanoma; -31.7% (active) in the assay with RXF 393 renal; 54.2% in the assay on SF-268 CNS; 49.5% with SF-295 CNS; -88.1% (active) with SF-539 CNS; -0.178% (active) in the assay on UACC-257 melanoma. Moreover, the growth in the assay on M14 melanoma is -42.2% (active).
